Measured values: PubChem BioAssay (NCATS)
Inconclusive results are not listed. The source made the active and inactive calls. Calls come from the whole dose curve; as a rule, active = well fitted cell-killing curve with a large enough effect; inconclusive = small, poorly fitted or top-dose-only effect, or effect the other way; inactive = flat fitted curve, though single readings scatter.

Key:
Experiment in all cases: Primary qHTS to identify gynecologic anti-cancer compounds using libraries of approved drugs and bioactive compounds (AID 1345084); note: nearly all actives have a fitted effect of over 55% in size
Details in all cases: Gynecologic cancer cell panel viability, ATPlite luminescence, 48 h; series mostly up to 57.5 µM
OV90 = system: OV90
In short: (§1)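 ATP-based viability (ATPlite), 1,000 cells/well, 16 h pre-incubation, 48 h compound at 37 C, 5% CO2, 15 min RT before read.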

PA-1 = system: PA-1
In short: as §1

SKOV3 = system: SKOV3
In short: as §1

Tov-21-G = system: Tov-21-G
In short: as §1

Tov112D = system: Tov112D
In short: as §1
% is set by controls: 0 for no effect and ±100 for the full control effect; potency is the fitted concentration of half-maximal effect.

C=C1C(=O)O[C@@H]2/C=C(\C)CC/C=C(\C(=O)O[C@@H]3O[C@H](CO)[C@@H](O)[C@H](O)[C@H]3O)CC[C@@H]12
inactive: Potency (OV90) | Potency (PA-1) | Potency (SKOV3) | Potency (Tov-21-G) | Potency (Tov112D)

C[C@@H]1O[C@@H](O[C@H]2[C@@H]3C=CO[C@@H](O[C@@H]4O[C@H](CO)[C@@H](O)[C@H](O)[C@H]4O)[C@@H]3[C@@]3(CO)O[C@@H]23)[C@H](O)[C@H](OC(=O)/C=C/c2ccc(O)cc2)[C@H]1OC(=O)/C=C/c1ccc(O)cc1
inactive: Potency (OV90) | Potency (PA-1) | Potency (SKOV3) | Potency (Tov-21-G) | Potency (Tov112D)

CC(C)C1C(OC(=O)/C=C/c2ccccc2)CC2(C)OC2CCC2(C)OC2C1O (stereo not given)
inactive: Potency (OV90) | Potency (PA-1) | Potency (SKOV3) | Potency (Tov-21-G) | Potency (Tov112D)

CC1(C)CC[C@]2(C(=O)O)CC[C@]3(C)C(=CCC4[C@@]5(C)C[C@@H](O)[C@H](O)[C@@](C)(CO)C5CC[C@]43C)C2C1 (stereo not given in full)
inactive: Potency (OV90) | Potency (PA-1) | Potency (SKOV3) | Potency (Tov-21-G) | Potency (Tov112D)

C/C=C/C=C/C(O)=C1/C(=O)[C@]2(C)C(=O)[C@@](C)(O)[C@H]1[C@H]([C@@]1(C)OC(=O)C(C)=C1O)[C@H]2C(=O)CC/C=C/C
inactive: Potency (OV90) | Potency (PA-1) | Potency (SKOV3) | Potency (Tov-21-G) | Potency (Tov112D)

CC(CC12CCCN1C(=O)C1CCCN1C2=O)OC(N)=O (stereo not given)
inactive: Potency (OV90) | Potency (PA-1) | Potency (SKOV3) | Potency (Tov-21-G) | Potency (Tov112D)

CC1=C2CC(O)(C(C)(C)O)C(O[C@@H]3O[C@H](CO)[C@@H](O)[C@H](O)[C@H]3O)CC(C)C2CC1=O (stereo not given in full)
inactive: Potency (OV90) | Potency (PA-1) | Potency (SKOV3) | Potency (Tov-21-G) | Potency (Tov112D)

O=S(=O)(O)c1ccc(Nc2ncnc3c2ncn3[C@@H]2O[C@H](CO)[C@@H](O)[C@H]2O)cc1
inactive: Potency (OV90) | Potency (PA-1) | Potency (SKOV3) | Potency (Tov-21-G) | Potency (Tov112D)

C/C=C/C=C/C(=O)OC1CC/C=C/C(O)C(O)C(CCC)OC1=O (stereo not given)
inactive: Potency (OV90) | Potency (PA-1) | Potency (SKOV3) | Potency (Tov-21-G) | Potency (Tov112D)

CN1CCN(c2nc(-c3ccc(C(=O)NC4(C(=O)NCC#N)CCCCC4)cc3)cs2)CC1
inactive: Potency (OV90) | Potency (PA-1) | Potency (SKOV3) | Potency (Tov-21-G) | Potency (Tov112D)

CC1CC2(O)OC(=O)C3=C2C(CCC3)[C@@]12C[C@@H](c1ccoc1)OC2=O (stereo not given in full)
inactive: Potency (OV90) | Potency (PA-1) | Potency (SKOV3) | Potency (Tov-21-G) | Potency (Tov112D)

CCC(C)C(C(=O)O)N1Cc2c(OCC=C(C)C)c(C)c(OC)c(C(=O)O)c2C1=O (stereo not given)
inactive: Potency (OV90) | Potency (PA-1) | Potency (SKOV3) | Potency (Tov-21-G) | Potency (Tov112D)

CC(=O)/C=C/C1(O)C(C)CC(O[C@@H]2O[C@H](CO)[C@@H](O)[C@H](O)[C@H]2O)CC1(C)C (stereo not given in full)
inactive: Potency (OV90) | Potency (PA-1) | Potency (SKOV3) | Potency (Tov-21-G) | Potency (Tov112D)

C=C1CCC2C(C)(C)CC(O)CC2(C)C1CCC(C)CC(=O)O (stereo not given)
inactive: Potency (OV90) | Potency (PA-1) | Potency (SKOV3) | Potency (Tov-21-G) | Potency (Tov112D)

CC(C)C1CCC(CO)=CC1/C=C(\CO)C(=O)OCC1(O)CCC(C(C)C)C2C=C(C(=O)O)COC(=O)C21 (stereo not given)
inactive: Potency (OV90) | Potency (PA-1) | Potency (SKOV3) | Potency (Tov-21-G) | Potency (Tov112D)

C=CC(C)(O)CC/C=C(\C)C(=O)O[C@@H]1[C@@H](O)[C@H](OC(C)(C=C)CC/C=C(\C)C(=O)O)O[C@H](CO)[C@H]1OC(=O)/C(C)=C/CCC(C)(O)C=C (stereo not given in full)
inactive: Potency (OV90) | Potency (PA-1) | Potency (SKOV3) | Potency (Tov-21-G) | Potency (Tov112D)

C=C1CC[C@@]2(OC1)O[C@H]1CC3C4CC=C5C[C@@H](O[C@@H]6O[C@@H](C)[C@H](O)[C@@H](O)[C@H]6O)C[C@@H](O[C@@H]6O[C@H](C)[C@H](O)[C@H](O)[C@H]6O[C@@H]6O[C@@H](C)[C@H](O)[C@@H](O)[C@H]6O)[C@]5(C)C4CC[C@]3(C)[C@H]1[C@@H]2C (stereo not given in full)
inactive: activity change, negative = cytotoxicity (OV90) -12.6% [at 11.6 µM] | activity change, negative = cytotoxicity (PA-1) -0.609% [at 11.6 µM] | activity change, negative = cytotoxicity (SKOV3) -7.76% [at 11.6 µM] | activity change, negative = cytotoxicity (Tov-21-G) -15.7% [at 11.6 µM] | activity change, negative = cytotoxicity (Tov112D) 1.88% [at 11.6 µM]

C[C@H]1[C@H](C)C[C@@H](C(=O)O)C2CC[C@]3(C)C(=CC[C@@H]4[C@@]5(C)CC[C@H](O)C(C)(C)[C@@H]5CC[C@]43C)[C@@H]21 (stereo not given in full)
inactive: Potency (OV90) | Potency (PA-1) | Potency (SKOV3) | Potency (Tov-21-G) | Potency (Tov112D)

C=C1CCC2C(C)(C)CC(O)CC2(C)C1CCC(C)CCOC(=O)CCC(=O)O (stereo not given)
inactive: Potency (OV90) | Potency (PA-1) | Potency (SKOV3) | Potency (Tov-21-G) | Potency (Tov112D)

COc1cc(OC)cc(-c2ccc3c(-c4ccc(F)cc4)[nH]nc3n2)c1
inactive: Potency (OV90) | Potency (PA-1) | Potency (SKOV3) | Potency (Tov-21-G) | Potency (Tov112D)

COc1cc(C2OCC3(O)C(c4ccc(O[C@@H]5O[C@H](CO)[C@@H](O)[C@H](O)[C@H]5O)c(OC)c4)OCC23O)ccc1O (stereo not given in full)
inactive: Potency (OV90) | Potency (PA-1) | Potency (SKOV3) | Potency (Tov-21-G) | Potency (Tov112D)

CCOC(=O)C(CCc1ccccc1)NC(C)C(=O)N1Cc2ccccc2CC1C(=O)O (stereo not given)
inactive: Potency (OV90) | Potency (PA-1) | Potency (SKOV3) | Potency (Tov-21-G) | Potency (Tov112D)

CC(C)C[C@H](NC(=O)[C@@H]1O[C@H]1C(=O)O)C(=O)NCCCCN=C(N)N
active: Potency (OV90) 28.2 µM
inactive: Potency (PA-1) | Potency (SKOV3) | Potency (Tov-21-G) | Potency (Tov112D)
